Measured values from PubChem BioAssay AID1159580 (chemical genetic matrix, 2015).
Out of some 5,500 compounds screened, about 2,000 (36%) were called active. Not shown: some 18% with an inconclusive outcome. Rule as the data show it: active = normalized growth mostly below about 0.91 (no sharp cut-off); inconclusive = no clear call, values can overlap the other calls; inactive = mostly above about 0.92. Some of the results follow.

Test: chemical genetic growth profiling, strain panel (AID 1159580);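 also: tested at 20 µM; growth read once vehicle control cultures reached saturation at 30 °C; 1 = growth at the plate median or of vehicle wells; lower values mean less growth of the strain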
Details: S. cerevisiae deletion strains, growth OD

Measured: normalized growth

CC(/C=C/c1ccccc1)=N/OC(=O)c1ccccc1Cl
active: locus YLR113W, strain HOG1, stronger effect = lower value 0.734 | locus YPL256C, strain CLN2, stronger effect = lower value 0.806
inactive: locus YAR019C, strain CDC15, stronger effect = lower value 0.967 | locus YBL105C, strain PKC1, stronger effect = lower value 0.97 | locus YBR135W, strain CKS1, stronger effect = lower value 0.974 | locus YBR136W, strain MEC1, stronger effect = lower value 0.969 | locus YBR160W, strain CDC28, stronger effect = lower value 0.97 | locus YDL017W, strain CDC7, stronger effect = lower value 0.976 | locus YDL028C, strain MPS1, stronger effect = lower value 0.981 | locus YDL101C, strain DUN1, stronger effect = lower value 0.976 | locus YDL108W, strain KIN28, stronger effect = lower value 0.982 | locus YDL132W, strain cdc53, stronger effect = lower value 0.978 | locus YDL214C, strain PRR2, stronger effect = lower value 0.902 | locus YDR052C, strain DBF4, stronger effect = lower value 0.981 | locus YDR054C, strain cdc34, stronger effect = lower value 0.96 | locus YDR226W, strain ADK1, stronger effect = lower value 0.979 | locus YDR477W, strain SNF1, stronger effect = lower value 0.911 | locus YER123W, strain YCK3, stronger effect = lower value 0.876 | locus YER133W, strain GLC7, stronger effect = lower value 0.917 | locus YFL009W, strain cdc4, stronger effect = lower value 0.974 | locus YFL029C, strain CAK1, stronger effect = lower value 0.969 | locus YFR003C, strain YPI1, stronger effect = lower value 0.97 | locus YFR019W, strain FAB1, stronger effect = lower value 0.936 | locus YFR028C, strain CDC14, stronger effect = lower value 0.969 | locus YGR040W, strain KSS1, stronger effect = lower value 0.887 | locus YGR052W, strain FMP48, stronger effect = lower value 0.949 | locus YGR092W, strain DBF2, stronger effect = lower value 0.874 | locus YHR030C, strain SLT2, stronger effect = lower value 0.899 | locus YHR079C, strain IRE1, stronger effect = lower value 0.888 | locus YHR082C, strain KSP1, stronger effect = lower value 0.96 | locus YHR205W, strain SCH9, stronger effect = lower value 0.864 | locus YIL147C, strain SLN1, stronger effect = lower value 0.974 | locus YJL095W, strain BCK1, stronger effect = lower value 0.903 | locus YJL128C, strain PBS2, stronger effect = lower value 0.955 | locus YJL157C, strain FAR1, stronger effect = lower value 0.879 | locus YJR016C, strain ILV3, stronger effect = lower value 0.978 | locus YJR066W, strain TOR1 (second series), stronger effect = lower value 0.795 | locus YJR066W, strain TOR1, stronger effect = lower value 0.963 | locus YKL048C, strain ELM1, stronger effect = lower value 0.936 | locus YKL067W, strain YNK1, stronger effect = lower value 0.907 | locus YKL101W, strain HSL1, stronger effect = lower value 0.902 | locus YKL193C, strain SDS22, stronger effect = lower value 0.974 | locus YKL203C, strain TOR2, stronger effect = lower value 0.954 | locus YLR133W, strain CKI1, stronger effect = lower value 0.896 | locus YLR403W, strain SFP1, stronger effect = lower value 0.86 | locus YML070W, strain DAK1, stronger effect = lower value 0.849 | locus YMR001C, strain CDC5, stronger effect = lower value 0.97 | locus YMR205C, strain PFK2 (second series), stronger effect = lower value 0.917 | locus YMR277W, strain FCP1, stronger effect = lower value 0.966 | locus YNL006W, strain LST8, stronger effect = lower value 0.984 | locus YNL020C, strain ARK1, stronger effect = lower value 0.905 | locus YNL161W, strain CBK1, stronger effect = lower value 0.968 | locus YNL183C, strain NPR1, stronger effect = lower value 0.903 | locus YNL207W, strain RIO2, stronger effect = lower value 0.965 | locus YNL222W, strain SSU72, stronger effect = lower value 0.984 | locus YNL307C, strain MCK1 (second series), stronger effect = lower value 0.899 | locus YOL078W, strain AVO1, stronger effect = lower value 0.975 | locus YOL136C, strain PFK27, stronger effect = lower value 0.849 | locus YOR061W, strain CKA2, stronger effect = lower value 0.9 | locus YOR119C, strain RIO1, stronger effect = lower value 0.961 | locus YOR231W, strain MKK1, stronger effect = lower value 0.84 | locus YOR329C, strain SCD5, stronger effect = lower value 0.974 | locus YPL031C, strain PHO85, stronger effect = lower value 0.909 | locus YPL153C, strain RAD53, stronger effect = lower value 0.896 | locus YPL204W, strain HRR25, stronger effect = lower value 0.897 | locus YPL209C, strain IPL1, stronger effect = lower value 0.966 | locus YPR025C, strain CCL1, stronger effect = lower value 0.977 | locus YPR106W, strain ISR1, stronger effect = lower value 0.964 | locus YPR111W, strain DBF20, stronger effect = lower value 0.961 | strain NNK1, stronger effect = lower value 0.963 | strain TSCII, stronger effect = lower value 0.961
